Pf growth 48h: inhibits P. falciparum growth in the first generation, 48 h. P. falciparum luciferase growth in erythrocytes, 48 h. Potency, µM (series often up to 28.7 µM), hits mostly inhibitors. hit rate 5.9% among 310,000. AID 504832; active = well fitted inhibition curve with a large enough effect; inconclusive = small, poorly fitted or top-dose-only effect, or another doubt; inactive = no such curve, though single readings can be large or run the other way
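Here the parasites carry a stable luciferase gene and grow inside erythrocytes in Albumax-based RPMI medium with compound for one erythrocytic cycle. Activity is scored as loss of luminescent signal.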
Shiga inhibitor: inhibitors of Shiga toxin in Vero cells; inhibition, % at 38.7 µM; AID 2315; Vero cells, Shiga toxin protein synthesis inhibition reporter; hit rate 9.2% among 290,000; in the data active = inhibition mostly above about 28%, no sharp cut-off; inactive = mostly below about 43%
SARS PLP yeast: inhibitors of SARS-CoV papain-like protease in yeast | S. cerevisiae expressing SARS-CoV PLpro, growth rescue | Potency, µM (highest dose often 32.9 µM), most hits filed as activators | hit rate 0.19% among 330,000 | AID 485353; note: nearly all actives have a fitted effect of over 55% in size
NS1 function inh: blocks influenza NS1 protein function; Potency, µM (highest dose often 46.1 µM); hit rate 0.4% among 270,000; AID 2326; note: actives are rising curves; nearly all actives have a fitted effect of over 50% in size
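Growth recovery, yeast-based: influenza A NS1 expressed in S. cerevisiae causes slow growth, and suppressors are detected by OD600. The parent strain without NS1 is used as positive control.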
Pf growth 96h: P. falciparum growth inhibition at 96 hours. Potency, µM (doses to about 28.7 µM), hits mostly inhibitors. P. falciparum luciferase reporter growth, 96 h. AID 504834. hit rate 6.9% among 320,000; active = well fitted inhibition curve with a large enough effect; inconclusive = small, poorly fitted or top-dose-only effect, or another doubt; inactive = no such curve, though single readings can be large or run the other way
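Readout is luminescence from an integrated firefly luciferase in P. falciparum. Red cells, 2% hematocrit and 0.05% parasitemia final, were cultured with compound through two parasite generations (96 hours) at 37 C, 5% CO2.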
Cycloheximide cs: counter-screen for Shiga toxin inhibitors: cycloheximide protein synthesis inhibition. cell reporter, cycloheximide protein synthesis inhibition counterscreen. max response, %. hit rate 12% among 300,000. AID 2314; in the data active = max response mostly above about 13%, no sharp cut-off; inactive = mostly below about 14%; note: read at 38.3 µM for the half of the compounds with a filed dose
Of the large screens only hits and unclear results are named; the others gave an inactive call. A selection: hits, their analogues and other compounds. The true share with any hit is near 21%. Unless noted, calls come from the whole dose curve.

O=C(Cc1ccccc1)Nc1ccc2c(c1)CCC2	Shiga inhibitor 105, Cycloheximide cs 39 (no result: NS1 function inh)
O=C(c1ccccc1Cl)N1CCSCC1	none
COc1ccc(C(=O)Sc2nncc3ccccc23)cc1	Cycloheximide cs 20 (no result: NS1 function inh)
CCC(C)(C)NC(=O)C(c1ccc(OC)cc1)N(C(=O)CCC(=O)Nc1cc(C)on1)C(C)(C)C (stereo not given)	Pf growth 48h inconclusive, Pf growth 96h 11.7µM
O=C(NCc1ccco1)c1cc(-c2ccc(Cl)cc2)on1	Cycloheximide cs 20
Cc1ccc(C)c(OCC(=O)NNC(=O)CCN2CCN(c3ccccc3)CC2)c1	Pf growth 96h inconclusive (no result: Shiga inhibitor, NS1 function inh, Cycloheximide cs)
COc1cnc(-c2ccccn2)nc1Sc1cccc(Cl)c1	Pf growth 48h inconclusive, Pf growth 96h 1.47µM
c1ccc2c(c1)CCOC2CNCCCN1CCCCC1 (stereo not given)	Pf growth 48h inconclusive, Pf growth 96h 11.7µM
CC(C)C(C)NC(=O)COC(=O)/C=C/c1ccc(S(=O)(=O)N2CCc3ccccc32)cc1 (stereo not given)	Pf growth 48h inconclusive, Pf growth 96h inconclusive (no result: NS1 function inh)
CCOC(=O)c1cnn2c(C)cc(-c3ccc(F)cc3)nc12	Cycloheximide cs 33.5
O=c1cc(C(F)(F)F)c2cc3c4c(c2o1)CCCN4CCC3	none (no result: Pf growth 48h)
Cc1cccc(-c2sc(Nc3ccccc3)n[n+]2-c2ccc(F)cc2)c1	Pf growth 96h inconclusive
Cc1ccccc1CSCC(=O)N1CCN(c2ccccc2)CC1	Shiga inhibitor 70.3, Cycloheximide cs 23.1
Cc1ccc(NCCC#N)cc1C	none
O=NN(CCCl)C(=O)NC1CCCCC1	none (no result: Shiga inhibitor, SARS PLP yeast, NS1 function inh, Cycloheximide cs)
O=C(N1CCOCC1)N1CCN(c2nc(-c3ccc(F)cc3)cs2)CC1	Pf growth 96h 7.4µM
CCOc1ccccc1NC(=O)COC(=O)c1cccc(-c2ccc(OC(C)=O)cc2)c1	Pf growth 48h 9.28µM, Pf growth 96h 9.28µM
O=C(NCCc1ccccc1)c1cnc(Cl)c(Cl)c1	Shiga inhibitor 105, Cycloheximide cs 31 (no result: Pf growth 48h)
Cc1nn(-c2ccccc2)c(C)c1C(=O)NCCc1ccccc1	Shiga inhibitor 74.3, Cycloheximide cs 33.3
N#Cc1c(-c2ccccc2)nc2n1CCS2	none
O=C(CS(=O)(=O)c1ccccc1)Nc1nc(-c2ccccc2)cs1	none
Cc1cc(C(=O)N(C)CC(=O)Nc2ccc(F)c(F)c2F)no1	none
COc1cc(/C=C(\C#N)C(=O)Nc2ccc(SC(F)F)cc2)cc(OC)c1OC	Pf growth 96h 5.22µM (no result: Pf growth 48h)
Nn1c(SCc2ccccn2)nncc1=O	Pf growth 96h 12µM
CCCC1S/C(=N/N=C/c2ccc(OC)cc2)N(Cc2ccccc2)C1=O (stereo not given)	Pf growth 48h inconclusive (no result: Pf growth 96h)
O=[N+]([O-])c1cccc(C2Nc3cccc4cccc(c34)N2)c1	Pf growth 48h 4.1µM
COCCC(=O)N1CCC(Oc2ccc(C(=O)N(C)C3CCCCC3)cc2)CC1	Pf growth 96h inconclusive, Cycloheximide cs 12 (no result: Shiga inhibitor)
COCCNC(=O)C1(C(F)(F)F)CC(CCCO)CCCO1 (stereo not given)	none (no result: Pf growth 48h, SARS PLP yeast, NS1 function inh, Pf growth 96h)
CC1=NNC(=O)C1CC(=O)N/N=C(\C)c1ccco1 (stereo not given)	none
COc1ccc(OC)c(CCNC(=O)C(C)n2nc(C)c3c(C)n(-c4ccccc4)nc3c2=O)c1 (stereo not given)	Pf growth 96h 11.7µM
COc1ccc(CCNC(=O)c2ccc(-c3ccc([N+](=O)[O-])cc3)o2)cc1OC	Pf growth 96h inconclusive
COc1ccc(CNS(=O)(=O)NCc2ccc(C)cc2)cc1OC	none (no result: NS1 function inh)
COc1ccccc1C(=O)NCCC(=O)NCC1CCCO1 (stereo not given)	none (no result: Shiga inhibitor, NS1 function inh, Cycloheximide cs)
CCC1CC=CC2C1C(=O)N(Cc1ccccc1)C2c1ccc2ccccc2c1 (stereo not given)	none (no result: Pf growth 48h, SARS PLP yeast, NS1 function inh, Pf growth 96h)
COc1cccc(C(=O)Nc2ccc(C(=O)c3ccncc3)cc2)c1	Cycloheximide cs 17.2
COc1ccccc1-c1csc(Cc2nnc3n2CCCCC3)n1	Shiga inhibitor 153, Cycloheximide cs 46
Cc1cc[n+](CC(=O)Nc2ccccc2)cc1	Pf growth 48h inconclusive, Pf growth 96h inconclusive (no result: Shiga inhibitor)
COc1ccc(N2CCN(C(c3cccc(OC)c3OC)c3nnnn3C3CCCC3)CC2)cc1 (stereo not given)	Pf growth 48h inconclusive
O=C1CCCN1CC1CCCN(Cc2nc(COc3ccccc3)no2)C1 (stereo not given)	Pf growth 96h 14.7µM
N#C/C(=C\c1cn(Cc2cccc(F)c2)c2ccccc12)C(=O)NCc1ccco1	Shiga inhibitor 28, Cycloheximide cs 25
Cc1nc2scc(-c3ccccc3)c2c(=O)n1N=C1C=CC(=O)C=C1	Shiga inhibitor 49, Cycloheximide cs 25
CCOC(=O)c1[nH]c(C)c(C(=O)Nc2ccc3c(c2)OCCO3)c1C	Pf growth 48h inconclusive, Shiga inhibitor 52, Cycloheximide cs 48
CCCn1c(N)c(C(=O)CSc2nnc3ccccn23)c(=O)n(C)c1=O	Pf growth 96h inconclusive (no result: Shiga inhibitor, NS1 function inh, Cycloheximide cs)
CCOc1ccc2[nH]c3c(NCCOC)ncnc3c2c1	Shiga inhibitor 67, Pf growth 96h inconclusive, Cycloheximide cs 29
COc1ccc(OC)c(NC(=O)C(=O)c2cn(CC(=O)N3CCCC3)c3ccccc23)c1	Pf growth 48h 9.3µM, Pf growth 96h 4.7µM
CC(=O)c1ccc(OCC(C)Oc2ccc(C#N)cc2)cc1 (stereo not given)	none
O=C1CC(c2cccs2)Sc2nc3ccccc3n21 (stereo not given)	Shiga inhibitor 106, Cycloheximide cs 45 (no result: Pf growth 96h)
COc1ccccc1N1CCN(S(=O)(=O)CCNC(=O)c2ccc(Br)o2)CC1	Pf growth 96h inconclusive
CCC(C)n1c(SCC(=O)NC(=O)Nc2ccc3c(c2)OCCO3)nc2ccccc2c1=O (stereo not given)	Pf growth 48h inconclusive

Bioassay records: PubChem BioAssay, National Center for Advancing Translational Sciences (NCATS)
